PubChem BioAssay (NCI)
About 83,000 compounds went through this panel and 20% of them were active in at least one assay; those are over-represented in the sample as a whole.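 Treatment: one concentration, 48 hours, 96-well format. Scoring: percent growth, with anything below 10 considered active.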 Active and inactive are the calls of the source.

These compounds were tested on SK-MEL-5 melanoma (assay: NCI-60 one-dose screen, 48 h (100 = growth as untreated, 0 = no growth, -100 = all killed)). Conditions: 10 µM unless noted.
`COc1ccc(-c2nn(-c3ccccc3)cc2/C=C/C(=O)c2ccc(NC(=O)CCCCCCC(=O)NO)cc2)cc1` was tested, and the growth was 101% (inactive). With `O=C(NCCCNc1cc(-c2cn(-c3ccccc3)nc2-c2cccc(O)c2)ccn1)Nc1cccc(C(F)(F)F)c1` the growth was 37.8% (inactive). With `Cc1[nH]nc2ccc(-c3nc4cnc(N5CCN(C)CC5)cn4c3Nc3ccc(F)cc3Br)cc12` the growth was 75.4% (inactive). `O=C(/C=C/c1cccc(O)c1)c1ccc(O)cc1` was tested, and the growth was 96.9% (inactive). `C#Cc1ccc(NC(=O)c2ccc(/C=C/C(=O)c3nccn3C)cc2)c(F)c1` was tested, and the growth was 60.5% (inactive). `O=C(Nc1ccc(F)cc1)c1cc(-c2ccc(F)cc2F)ccc1O` was tested, and the growth was -63.9% (active). In the case of `Oc1ccc(CSc2nnc(-c3ccc(Oc4ccccc4)cc3)o2)c2cccnc12`, the growth is reported as 16.6% (inactive). For `Cc1ccc(NC(=O)c2ccc(CN3CCN(C)CC3)c(C(F)(F)F)c2)cc1Oc1ccc(-c2[nH]nc3ncnc(N)c23)cc1`, the growth was 73% (inactive). `N#Cc1c(NC(=O)c2ccccc2C(F)(F)F)sc2c1CCC(=O)C2` was tested, and the growth was -75.5% (active). In the case of `CCN(CC)c1ccc2cc(C(=O)NCCOCCOCCOCCn3cc(CCC(=O)Nc4ccc(C(=O)c5ccc(NC(=O)OC(C)(C)C)cc5)cc4)nn3)c(=O)oc2c1`, the growth is reported as -17.2% (active). In the case of `CS(=O)(=O)c1ccc(-c2nn(-c3ccccc3)cc2/C=N/NC(=O)c2ccncc2)cc1`, the growth is reported as 105% (inactive). `Cc1ccc(S(=O)(=O)N/N=C/c2cn(-c3ccc(F)cc3)nc2-c2ccc(S(C)(=O)=O)cc2)cc1` was tested, and the growth was 102% (inactive). For `CS(=O)(=O)c1ccc(-c2nn(-c3ccccc3)cc2/C=C/C(=O)c2ccc(Br)cc2)cc1`, the growth was 92.4% (inactive). `O=C(NCCCNc1cc(-c2cn(-c3ccccc3)nc2-c2cccc(O)c2)ccn1)Nc1ccc(F)cc1` was tested, and the growth was -55% (active). With `CN1C(=O)N(C)C2C1NN=c1s/c(=C\c3ccccn3)c(=O)n12` (configuration not stated) the growth was 102% (inactive). With `Fc1ccc(-c2cc3nc(C(Cl)Cl)nc(-c4cccs4)n3n2)cc1` the growth was 92% (inactive). For `COc1ccc([C@H]2c3[nH]c4ccccc4c3C[C@@H]3C(=O)N(C4CCN(Cc5ccccc5)CC4)CC(=O)N23)c(OC)c1`, the growth was 73.7% (inactive). For `Cn1ccnc1C(=O)/C=C/c1ccc(C(=O)Nc2ccc(NC(=O)CCNC(=O)c3csc(Br)n3)cc2)cc1`, the growth was 98.8% (inactive). For `Cc1nn(-c2ccccc2)cc1/C=N/Nc1nc(Nc2ccccc2)nc(Nc2ccc(S(N)(=O)=O)cc2)n1`, the growth was -44.3% (active). With `COCCC[C@H]1O[C@@](O)([C@H](C)[C@@H]2CC(OC)C(O)/C=C(C)/C=C(C)/C=C(\C)C(OC3O[C@@H](C)[C@H](O)C(O)[C@@H]3O)C(C)/C=C(C)/C=C(OC)/C=C(\C)C(=O)O2)C(OC)C(O)[C@]1(C)O[C@H]1C[C@@H](O)[C@H](O[C@H]2C[C@](C)(O)[C@H](O)C(C)O2)C(C)O1` (some centres not stated) the growth was 7.32% (active). With `COc1ccc(N2C(=O)c3cc(OC)c(OC)cc3NC2SCc2ccccc2)cc1` (configuration not stated) the growth was 97% (inactive). In the case of `Cc1cc2nc(C(Cl)Cl)nc(-c3ccco3)n2n1`, the growth is reported as 97.8% (inactive). `COc1ccc(S(=O)(=O)NCCCNc2nccc(-n3cnc4ccccc43)n2)cc1` was tested, and the growth was 70.1% (inactive). With `O=C(NCCCNc1cc(-c2cn(-c3ccccc3)nc2-c2cccc(O)c2)ccn1)Nc1cc(C(F)(F)F)cc(C(F)(F)F)c1` the growth was 55.7% (inactive). With `Cc1ccc(NC(=O)c2ccc(CN3CCN(C)CC3)c(I)c2)cc1Oc1ccc(-c2[nH]nc3ncnc(N)c23)cc1` the growth was 62.6% (inactive). In the case of `Cc1ccc(-n2cc(/C=C/C(=O)c3ccc(S(C)(=O)=O)cc3)c(-c3ccc(S(C)(=O)=O)cc3)n2)cc1`, the growth is reported as 94.4% (inactive). In the case of `COc1cc(/C=C/C(=O)c2ccc(NC(=O)CSc3nnc(-c4ccc5nc(-c6ccccc6)[nH]c5c4)o3)cc2)cc(OC)c1OC`, the growth is reported as 92.2% (inactive). `O=c1oc2ccc(-c3ccc(F)cc3F)cc2c(=O)n1-c1cccc(C(F)(F)F)c1` was tested, and the growth was -72.4% (active). For `C#CCOc1ccccc1C(Nc1ccccc1)c1nnnn1C1CCCCC1` (configuration not stated), the growth was 99.6% (inactive). In the case of `NCCN1CCN(c2nc(-c3ccccc3)nc3nc(-c4ccccc4)oc23)CC1`, the growth is reported as 78.7% (inactive). In the case of `CN1C(=O)N(C)C2Nn3c(s/c(=C\c4ccccn4)c3=O)=NC21` (configuration not stated), the growth is reported as 102% (inactive). `CNC(=O)c1cc(N2CCc3cc(NC(=O)Nc4ccc(Cl)c(Cl)c4)ccc32)ccn1` was tested, and the growth was 74.5% (inactive).
